The values below come from PMC5540273 (PLoS ONE, 2017).
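Note: KINOMEscan kinase panel screen.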

The test has as its system MYO3B. Conditions: concentration: 1 μM, replicates: in singlicate; n = 1.
`O=C(O)C(F)(F)F.O=C(O)C(F)(F)F.O=c1[nH]ccc2nc(N[C@@H]3CCCNC3)nc(Nc3ccc(S(=O)(=O)N4CCOCC4)cc3)c12` [GSK2177277]: the “%Inh” value was determined as 0%. `COc1cc(Nc2nccc(N3CCC(NC(=O)c4cc5ccccc5s4)C3)n2)cc(OC)c1OC` (stereo not shown) [GSK1379760]: the “%Inh” value came to 0%. Regarding `CN1CCN(Cc2cccc(-c3ccc4c(Nc5ccc(Oc6ccccc6)cc5)ccnc4c3)c2)CC1` [GW578342], the “%Inh” value was 0%.

Regarding `Fc1ccc(-c2ncn(C3CCNCC3)c2-c2ccnc(Oc3ccc(-c4ccccc4)cc3)n2)cc1` [SB-245391], the “%Inh” value amounted to 17%. As to `Cc1ccc(S(=O)(=O)Nc2ccc(Nc3nccc(Nc4cccc5[nH]ncc45)n3)cc2)cc1` [GSK581271], the “%Inh” value stood at 0%. Consider `COC(=O)Nc1nc2ccc(Oc3ccc(NC(=O)Nc4cc(C(F)(F)F)ccc4F)cc3)cc2n1C.Cl` [GW692089], for which the “%Inh” value came to 0%. Consider `O=C(Nc1n[nH]c2nc(-c3ccc(O)cc3)ccc12)C1CC1` [SB-710363], for which the “%Inh” value is 9%. The figure for `CNC(=O)c1ccccc1Nc1nc(Nc2ccc(N3CCOCC3)cc2)ncc1Cl.Cl` [GSK1576028] is 0%; for `Cl.NC(=O)c1cccc(Nc2nccc(Nc3ccc(Oc4c(Cl)cccc4Cl)c(Cl)c3)n2)c1` [GW659009] it is 0%. `COc1cc(Nc2nccc(-c3c(-c4cccc(NC(=O)c5c(F)cccc5F)c4)nn4ccccc34)n2)cc(OC)c1OC` [GSK323521]: the “%Inh” value was found to be 100%.

With `Cn1cc(-c2ccc3c(c2)CCN3C(=O)Cc2cccc(F)c2)c2c(N)ncnc21` [GSK2603358], the “%Inh” value is on record as 5%.

As to `Cc1cccc(Nc2nc(N[C@H]3CCNC3)ncc2C(N)=O)c1.Cl` [GSK2197149], the “%Inh” value was 0%.

As to `c1ccc(-c2n[nH]cc2Nc2ccnc3ccccc23)nc1` [GW694077], the “%Inh” value is 0%. As for `CN(C)Cc1ccc(-c2ccc3c(Nc4ccc(Oc5ccccn5)cc4)ccnc3c2)o1` [GW567148], the “%Inh” value is 0%. With `CCS(=O)(=O)c1ccc(OC)c(Nc2nccc(-c3c(-c4cccc(NC(=O)c5c(F)cccc5F)c4)nn4ncccc34)n2)c1` [GSK326180], the “%Inh” value is 6%. With `COc1cccc(C2=C(Nc3ccc(Cl)c(C(=O)O)c3)C(=O)NC2=O)c1` [SB-390769], the “%Inh” value was 0%. Take `COc1cccc(NC(=O)NC2CCN(c3ccnc(Nc4cc(OC)c(OC)c(OC)c4)n3)C2)c1` (stereo not shown) [GSK1379763]: the “%Inh” value is given as 0%. With `Cc1ccc(C)c(NC(=O)NC2CCN(c3ccnc(Nc4ccc(F)cc4)n3)C2)c1` (stereo not shown) [GSK1379720], the “%Inh” value is given as 0%. Consider `Cc1ccc(F)c(C(=O)Nc2cccc(-c3nn4ccccc4c3-c3ccnc(Nc4cccc(F)c4)n3)c2)c1F` [GSK361061], for which the “%Inh” value was 0%. The figure for `Cc1occc1-c1ncc(OC[C@@H](N)Cc2c[nH]c3ccccc23)cc1-c1ccc2[nH]nc(C)c2c1.O=C(O)C(F)(F)F` [GSK682037] is 38%. For the compound `COc1ccc(Nc2nccc(N3CCC(NC(=O)Nc4cccc(OC)c4)C3)n2)cc1` (stereo not shown) [GSK1379742], the “%Inh” value was determined as 0%.

Consider `CC(=O)N1CCN(c2ccc(Nc3nccc(-c4sc(C(C)C)nc4-c4cccc(NS(=O)(=O)c5cccc(Cl)c5)c4)n3)cn2)CC1` [GSK1660437], for which the “%Inh” value is recorded as 49%. Regarding `Nc1ncnc2c1nc(-c1ccccc1)n2-c1ccccc1` [SKF-97293], the “%Inh” value is reported as 38%. Regarding `O=C(NC1CCN(c2ccnc(Nc3ccc(F)cc3)n2)C1)c1cc2ccccc2s1` (stereo not shown) [GSK1379716], the “%Inh” value is 0%. Next, `COc1cccc(C(=O)Nc2cccc(Oc3ccc4nc(NC(=O)C5CC5)cn4n3)c2)c1`: 0%; `Cl.Cl.NCC(C(=O)Nc1cc(Br)c(-c2ccnc3[nH]ccc23)s1)c1ccccc1` (stereo not shown) [GSK1269851]: 0%; `Cn1cc(-c2ccc3c(c2)CCN3C(=O)Cc2cccc(Cl)c2)c2c(N)ncnc21` [GSK2606590]: 21%.

Regarding `COc1cc(Nc2ncc3c(C)nc(-c4cc5ccccc5[nH]4)n3n2)cc(OC)c1OC` [GW869516], the “%Inh” value stood at 0%. The figure for `O=C(Nc1cccc(-c2nn3ccccc3c2-c2ccnc(Nc3cccc(F)c3)n2)c1)c1c(F)ccc(F)c1Cl` [GSK357952] is 0%; for `C[C@@H](Oc1cc(-n2cnc3cc(-c4ccnc(NCCS(C)(=O)=O)c4)ccc32)sc1C(N)=O)c1ccccc1Cl` [GSK907232] it is 0%; for `COc1cccc(-c2ccc3c(NC(=O)C4CC4)n[nH]c3n2)c1` [SB-710903] it is 0%.
